# From PubChem BioAssay AID1626 (SRMLSC, 2009)
# Screen size: about 220,000 compounds; about 2,000 (0.91%) were called active. Not shown: some 2% with an inconclusive outcome. Rule as the data show it: inconclusive = inhibition above about 80% without an active follow-up result; inactive = below that; test concentration not stated here. Only a sample is shown. Potency and affinity values are given separately.
# Assay: M. tuberculosis H37Rv growth inhibitors, H37Rv strain (AID 1626);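 also: bacteria incubated seven days before Alamar blue readout; 0% = bacteria only wells and 100% = bacteria with antibiotic wells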
# Conditions: hits give high values, concentration not given here
row,Structure (SMILES),inhibition
1,CCn1cc(-c2cc(C(F)(F)F)n3nc(C(=O)O)cc3n2)c(C)n1,-10.8% (inactive)
2,COc1ccc(C)cc1NC(=O)C1CCCCC1C(=O)O (stereo unspecified),-8.21% (inactive)
3,CCOC(=O)C(NCc1ccc(F)cc1)(NC(=O)c1ccccc1)C(F)(F)F (stereo unspecified),-7.14% (inactive)
4,Cc1nn(-c2ccccc2)c2[nH]c(=O)c(CNCc3ccc4c(c3)OCO4)cc12,-1.83% (inactive)
5,COc1cccc(NCc2cc3c(C(C)(C)C)nn(-c4ccccc4)c3[nH]c2=O)c1,-5.67% (inactive)
6,CCc1ccc(NCc2cc3c(C)nn(-c4ccccc4)c3[nH]c2=O)cc1,26% (inactive)
7,CC(C)(C)c1nn(-c2ccccc2)c2[nH]c(=O)c(CNc3ccc4c(c3)OCCO4)cc12,4.42% (inactive)
8,CCOc1cccc(NCc2cc3c(C(C)(C)C)nn(-c4ccccc4)c3[nH]c2=O)c1,70.7% (inactive)
9,Cc1nn(-c2ccccc2)c2[nH]c(=O)c(CNCCN3CCOCC3)cc12,3.32% (inactive)
10,Cn1c(O)c(N=NC(=O)c2ccccc2O)c2ccccc21,-0.85% (inactive)
11,Cc1cc(C2(c3ccc(O)c(C)c3)OC(=O)c3ccccc32)ccc1O,-1.73% (inactive)
12,CC/C(C)=C1\SC(N2CCOCC2)=NC1=O,1.74% (inactive)
13,Cc1cc(C)nc(N2CCC(C(=O)NCc3ccccc3F)CC2)n1,-8.28% (inactive)
14,CC(=O)Nc1ccn(-c2ccccc2)n1,0.92% (inactive)
15,O=C(Nc1ccn(-c2ccccc2)n1)c1ccccc1Br,1.33% (inactive)
16,CC(C)(C)C1CCc2sc(-c3nnc(CCl)o3)cc2C1 (stereo unspecified),43.6% (inactive)
17,COc1cc2[nH]c(=O)n3nc(-c4ccccc4)nc3c2cc1OC,-2.98% (inactive)
18,Cc1nc(N)nc(Cl)c1Cc1ccc(Cl)cc1,3.47% (inactive)
19,Cc1nc2ccc(Cl)cc2nc1C,-12.2% (inactive)
20,COC(=O)/C(C#N)=C/c1c[nH]c2ccccc12,7.57% (inactive)
21,CCCCn1c(=O)c(C(=O)Nc2ccsc2C(=O)OC)c(O)c2ccccc21,1.97% (inactive)

row,Structure (SMILES),inhibition
1,CCCCCCn1c(=O)c(C(=O)Nc2c(C)n(C)n(-c3ccccc3)c2=O)c(O)c2ccccc21,-5.05% (inactive)
2,CCCCn1c(=O)c(C(=O)Nc2ccccc2)c(O)c2ccccc21,-1.05% (inactive)
3,CCCCCn1c(=O)c(C(=O)Nc2ccccc2S(N)(=O)=O)c(O)c2ccccc21,6.87% (inactive)
4,CCN(CC)S(=O)(=O)c1cc(C(=O)OCC(=O)NC(=O)c2cccn2C)ccc1C,-5.23% (inactive)
5,O=C(CCNc1ccc(F)cc1)c1cc2ccccc2o1,-9.46% (inactive)
6,Cn1cc(Br)c(C(=O)NNC(=O)c2ccc(Br)cc2)n1,6.79% (inactive)
7,CCN(CC)c1ccc(NC(=O)CCCCCN2C(=O)c3ccccc3C2=O)cc1,-10.5% (inactive)
8,CCN(CC)c1ccc2c(c1)C(=O)N(C)C2=O,7.2% (inactive)
9,O=C(Nc1ccc2oc(-c3ccccc3Cl)nc2c1)c1cncc(Br)c1,-3.07% (inactive)
10,CN(C)/C=N/c1nc(-c2ccc3c(c2)OCO3)cs1,-11.6% (inactive)
11,Brc1ccc(-c2csc(/N=C/N3CCCC3)n2)cc1,64.4% (inactive)
12,COc1ccc(CNC(=O)C2C3C=CC4(CN(Cc5cccnc5)C(=O)C24)O3)cc1 (stereo unspecified),-7.2% (inactive)
13,COc1ccc(NC(=O)C(=O)N/N=C(\C)CC(=O)Nc2ccccn2)c(OC)c1,-16.2% (inactive)
14,NS(=O)(=O)c1ccc(NC(=O)CCC2CCCCC2)cc1,-3.12% (inactive)
15,O=C(CCc1ccc(Oc2cc([N+](=O)[O-])cc([N+](=O)[O-])c2)cc1)N1CCCCC1,3.78% (inactive)
16,CC1CCN(C(=O)CCc2ccc(Oc3cc([N+](=O)[O-])cc([N+](=O)[O-])c3)cc2)CC1,71.9% (inactive)
17,CC1(C)S/C(=N/N=C/c2ccco2)NC1=O,3.45% (inactive)
18,CCOc1ccc(-n2c(N)c(C(=O)N3CCN(C)CC3)sc2=S)cc1,2.86% (inactive)
19,CN(C)S(=O)(=O)N1CCN(c2ccc([N+](=O)[O-])c(N3CCOCC3)c2)CC1,6.14% (inactive)
20,Cc1c(O)ccc(-c2n[nH]c(C(=O)O)c2-c2nc3ccccc3s2)c1O,-16.8% (inactive)
21,O=C(CC(Sc1n[nH]c(-c2ccccc2)n1)c1ccccc1)NCc1ccccc1 (stereo unspecified),-4.33% (inactive)

row,Structure (SMILES),inhibition
1,O=C(NCc1c(F)cccc1F)c1cc(COc2c(F)cccc2F)on1,4.13% (inactive)
2,COC(=O)OCC12CCC(O1)C1(C)C(=O)OCC21 (stereo unspecified),2.41% (inactive)
3,COC(/C=C/Nc1ccc(Br)cc1)=C(C#N)C#N,-3.61% (inactive)
4,CC1CCN(CCC(=O)NN)CC1,1.23% (inactive)
5,CCOC(=O)/C(C#N)=N/Nc1ccccc1OC,12.6% (inactive)
6,COc1ccc(-c2cc(C3CCN(c4cc(Cl)nc(N)n4)CC3)[nH]n2)cc1,4.7% (inactive)
7,Nc1nc(Cl)cc(N2CCC(c3cc(-c4ccc(Cl)cc4Cl)n[nH]3)CC2)n1,8.57% (inactive)
8,O=c1c2c3c(sc2nc2n1N=C(c1cccs1)CS2)CCCC3,3.06% (inactive)
9,CC(=O)Nc1ccc(S(=O)(=O)N2CCN(CCN3CCOCC3)CC2)cc1Cl,-2.42% (inactive)
10,Cc1onc(-c2ccccc2)c1C(=O)Nc1nc(-c2cc(F)ccc2F)cs1,-3.02% (inactive)
11,O=C(CCc1ccccc1)Nc1nc2c(F)cc(F)cc2s1,12.2% (inactive)
12,O=C(NNc1nc2c(F)cc(F)cc2s1)c1ccccc1,6.46% (inactive)
13,O=C(Nc1nc(-c2cc(F)ccc2F)cs1)C1=NN(c2ccccc2)C(=O)CC1,8.23% (inactive)
14,O=C(Nc1nc2ccccc2s1)c1ccc(F)cc1,2.23% (inactive)
15,O=C(Nc1nc2ccc(F)cc2s1)c1cccs1,-2.98% (inactive)
16,S=C(NCC1CCCO1)Nc1ccccc1Cl (stereo unspecified),-6.63% (inactive)
17,CC(C)(C)C(O)(CC#CCN1CCCC1)c1ccccc1 (stereo unspecified),-4.05% (inactive)
18,O=C(NCC1OCCc2ccccc21)C1COc2ccccc2O1 (stereo unspecified),9.06% (inactive)
19,Cc1cccc(NC(=O)C2(c3cccs3)CCOCC2)n1,-3.03% (inactive)
